Reference: PubChem BioAssay (NCATS)
Results filed as inconclusive are left out. Active and inactive are the calls of the source. Calls follow the shape of the dose curve; as a rule, active = well fitted curve in the direction sought with a large enough effect; inconclusive = small, poorly fitted or top-dose-only effect, or another doubt; inactive = no such curve, though single readings can be large; an effect the other way counts as inactive or inconclusive.

How the values were obtained:
MKL-1 = assay: qHTS assay to identify novel small-molecules to repurpose for Merkel cell carcinoma treatment (AID 1296009); conditions: MCC and control cell lines, CellTiter-Glo viability, 72 h; series mostly up to 46 µM; also: nearly all actives have a fitted effect of over 60% in size
In short: (§1)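 Dose-response viability screen; 72 hr exposure at 37 degree celsius; CellTiter-Glo added, 10 min room temperature, luminescence read; RLUs scaled between no-cell and DMSO wells.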

MKL-2 = assay: as above; conditions: MCC and control cell lines, CellTiter-Glo viability, 72 h; series mostly up to 46 µM
In short: as §1

UISO = assay: as above; conditions: MCC and control cell lines, CellTiter-Glo viability, 72 h; series mostly up to 46 µM
In short: as §1

C33A = assay: Primary qHTS to identify gynecologic anti-cancer compounds using libraries of approved drugs and bioactive compounds (AID 1345084); conditions: Gynecologic cancer cell panel viability, ATPlite luminescence, 48 h; series mostly up to 57.5 µM; also: nearly all actives have a fitted effect of over 55% in size
In short: (§2)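 Cells, 1,000 per well, were allowed to settle for 16 h at 37 C before compound addition. Five concentrations were tested for 48 h, and viability was read by ATPlite luminescence after 15 min at room temperature.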

CASKI = assay: as above; conditions: Gynecologic cancer cell panel viability, ATPlite luminescence, 48 h; series mostly up to 57.5 µM
In short: as §2

Es-2 = assay: as above; conditions: Gynecologic cancer cell panel viability, ATPlite luminescence, 48 h; series mostly up to 57.5 µM
In short: as §2

HeLa = assay: as above; conditions: Gynecologic cancer cell panel viability, ATPlite luminescence, 48 h; series mostly up to 57.5 µM
In short: as §2

Hek293T = assay: as above; conditions: Gynecologic cancer cell panel viability, ATPlite luminescence, 48 h, control line for the selectivity index; series mostly up to 57.5 µM
In short: as §2

PA-1 = assay: as above; conditions: Gynecologic cancer cell panel viability, ATPlite luminescence, 48 h; series mostly up to 57.5 µM
In short: as §2

SKOV3 = assay: as above; conditions: Gynecologic cancer cell panel viability, ATPlite luminescence, 48 h; series mostly up to 57.5 µM
In short: as §2

Tov112D = assay: as above; conditions: Gynecologic cancer cell panel viability, ATPlite luminescence, 48 h; series mostly up to 57.5 µM
In short: as §2

astro = assay: Drug repurposing screens with cells derived from glioblastoma tumor samples (AID 1345199); conditions: viability, ATP luminescence, 48 h; series mostly up to 45.9 µM; also: nearly all actives have a fitted effect of over 40% in size
In short: (§3)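 Primary testing used CD133+ neurospheres from four GBM patients, seven concentrations, 48 h exposure and ATP-based viability; confirmation added three slower-growing patient lines.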

JEG-3 = assay: Primary qHTS to identify gynecologic anti-cancer compounds using libraries of approved drugs and bioactive compounds (AID 1345084); conditions: Gynecologic cancer cell panel viability, ATPlite luminescence, 48 h; series mostly up to 57.5 µM; also: nearly all actives have a fitted effect of over 55% in size
In short: as §2

OV90 = assay: as above; conditions: Gynecologic cancer cell panel viability, ATPlite luminescence, 48 h; series mostly up to 57.5 µM
In short: as §2

Tov-21-G = assay: as above; conditions: Gynecologic cancer cell panel viability, ATPlite luminescence, 48 h; series mostly up to 57.5 µM
In short: as §2

[1] = Drug repurposing screens with cells derived from glioblastoma tumor samples (AID 1345199); conditions: GBM patient neurospheres viability, ATP luminescence, 48 h; also: nearly all actives have a fitted effect of over 40% in size
In short: as §3

WaGa = assay: qHTS assay to identify novel small-molecules to repurpose for Merkel cell carcinoma treatment (AID 1296009); conditions: MCC and control cell lines, CellTiter-Glo viability, 72 h; series mostly up to 46 µM; also: nearly all actives have a fitted effect of over 60% in size
In short: as §1

CAOV3 = assay: Primary qHTS to identify gynecologic anti-cancer compounds using libraries of approved drugs and bioactive compounds (AID 1345084); conditions: Gynecologic cancer cell panel viability, ATPlite luminescence, 48 h; series mostly up to 57.5 µM; also: nearly all actives have a fitted effect of over 55% in size
In short: as §2

NIH3T3 = assay: qHTS assay to identify novel small-molecules to repurpose for Merkel cell carcinoma treatment (AID 1296009); conditions: MCC and control cell lines, CellTiter-Glo viability, 72 h; at 44.8 µM (top of the series) unless noted; also: nearly all actives have a fitted effect of over 60% in size
In short: as §1

[2] = at 46.1 µM (top of the series), tumour line C
[3] = at 45.9 µM (top of the series), tumour line B
[4] = at 45.9 µM (top of the series), tumour line D
[5] = at 46 µM (top of the series), tumour line A
% is scaled to controls: 0 for no effect and ±100 for the full control effect; potency is read from the fitted curve at half-maximal effect.

COc1cccc2c1C(=O)c1c(O)c3c(c(O)c1C2=O)C[C@@](O)(C(=O)CO)C[C@@H]3O[C@H]1C[C@H](N)[C@H](O[C@@H]2CCCCO2)[C@H](C)O1
active: Potency (MKL-1) 0.0944 µM | Potency (MKL-2) 0.0473 µM | Potency (UISO) 2.99 µM | Potency (C33A) 10 µM | Potency (CASKI) 12.6 µM | Potency (Es-2) 7.08 µM | Potency (Hek293T) 10 µM | Potency (PA-1) 2.51 µM | Potency (SKOV3) 12.6 µM | Potency (Tov112D) 1.58 µM | Potency (astro) 12.6 µM
inactive: Potency (HeLa)

Nc1nc2ccc([N+](=O)[O-])cc2s1
inactive: Potency (MKL-1) | Potency (MKL-2) | Potency (C33A) | Potency (CASKI) | Potency (Es-2) | Potency (JEG-3) | Potency (OV90) | Potency (PA-1) | Potency (Tov-21-G) | Potency (Tov112D) | activity, negative = cell killing ([1]; at 91.6 µM (top of the series), tumour line B) -13.3% | activity, negative = cell killing ([1]; at 99.2 µM (top of the series), tumour line C) -20.5%
active: Potency ([1]; tumour line A) 39.8 µM

O=C(O)/C=C\C(=O)O
inactive: Potency (MKL-1) | Potency (MKL-2) | Potency (UISO) | Potency (WaGa) | Potency (C33A) | Potency (CASKI) | Potency (Es-2) | Potency (HeLa) | Potency (Hek293T) | Potency (JEG-3) | Potency (OV90) | Potency (PA-1) | Potency (SKOV3) | Potency (Tov-21-G) | Potency (Tov112D)

CCCCCCOc1ccccc1C(N)=O
inactive: Potency (MKL-1) | Potency (MKL-2) | Potency (C33A) | Potency (CAOV3) | Potency (CASKI) | Potency (Es-2) | Potency (HeLa) | Potency (Hek293T) | Potency (JEG-3) | Potency (OV90) | Potency (PA-1) | Potency (SKOV3) | Potency (Tov-21-G) | Potency (Tov112D) | activity, negative = cell killing [1, 2] -6.65%
active: Potency ([1]; tumour line A) 14.1 µM | Potency (astro) 14.1 µM

CC(C(=O)O)c1ccc2c(c1)[nH]c1ccc(Cl)cc12 (stereo not given)
inactive: Potency (MKL-1) | Potency (MKL-2) | Potency (UISO) | Potency (WaGa) | Potency (C33A) | Potency (CASKI) | Potency (Es-2) | Potency (HeLa) | Potency (Hek293T) | Potency (JEG-3) | Potency (OV90) | Potency (PA-1) | Potency (SKOV3) | Potency (Tov-21-G) | Potency (Tov112D) | activity, negative = cell killing [1, 3] -6.45% | activity, negative = cell killing [1, 4] -15.7% | activity, negative = cell killing [1, 5] -16.3% | activity, negative = cell killing [1, 2] -19.6% | Potency (astro)

CCCCCCCCCCCC(=O)[O][Sn]([CH2]CCC)([CH2]CCC)[O]C(=O)CCCCCCCCCCC
inactive: Potency (MKL-1) | Potency (MKL-2) | Potency (UISO) | Potency (WaGa) | Potency (C33A) | Potency (CASKI) | Potency (Es-2) | Potency (HeLa) | Potency (Hek293T) | Potency (JEG-3) | Potency (OV90) | Potency (PA-1) | Potency (SKOV3) | Potency (Tov-21-G) | Potency (Tov112D) | activity, negative = cell killing [1, 3] -6.49% | activity, negative = cell killing [1, 4] -3.33% | activity, negative = cell killing [1, 5] -28.7% | activity, negative = cell killing [1, 2] -3.83% | Potency (astro)

Oc1c(Br)cc(Br)c2cccnc12
active: Potency (MKL-1) 11.9 µM | Potency (MKL-2) 4.22 µM | Potency (UISO) 7.5 µM | Potency (WaGa) 11.9 µM
inactive: Potency (C33A) | Potency (CASKI) | Potency (HeLa) | Potency (JEG-3)

O=C1CN(/N=C/c2ccc([N+](=O)[O-])o2)C(=O)N1
active: Potency (WaGa) 23.7 µM | Potency (SKOV3) 22.4 µM
inactive: outcome (NIH3T3) | Potency (C33A) | Potency (CASKI) | Potency (Es-2) | Potency (HeLa) | Potency (PA-1) | Potency (Tov-21-G) | Potency (Tov112D) | activity, negative = cell killing [1, 3] -5.05% | activity, negative = cell killing [1, 4] -3.4% | activity, negative = cell killing [1, 5] -24.2% | activity, negative = cell killing [1, 2] -8.71% | Potency (astro)

O=c1cc(-c2ccccc2)oc2ccccc12
inactive: Potency (MKL-1)
active: Potency (HeLa) 15.8 µM | Potency (SKOV3) 31.6 µM

Nc1c(CC(=O)O)cccc1C(=O)c1ccc(Br)cc1
inactive: Potency (MKL-1) | Potency (MKL-2) | Potency (UISO) | Potency (WaGa) | Potency (C33A) | Potency (CASKI) | Potency (Es-2) | Potency (HeLa) | Potency (Hek293T) | Potency (JEG-3) | Potency (OV90) | Potency (PA-1) | Potency (SKOV3) | Potency (Tov-21-G) | Potency (Tov112D) | activity, negative = cell killing [1, 3] -6.17% | activity, negative = cell killing [1, 4] -6.69% | activity, negative = cell killing [1, 5] -19.8% | activity, negative = cell killing [1, 2] 10.2% | Potency (astro)

Cc1ccc(O)c(-n2nc3ccccc3n2)c1
active: Potency (OV90) 3.55 µM
inactive: Potency (MKL-1) | Potency (MKL-2) | Potency (UISO) | Potency (WaGa) | Potency (C33A) | Potency (Es-2) | Potency (HeLa) | Potency (Hek293T) | Potency (JEG-3) | Potency (PA-1) | Potency (SKOV3) | Potency (Tov-21-G) | Potency (Tov112D) | activity, negative = cell killing [1, 3] -17.2% | activity, negative = cell killing [1, 4] -17.5% | activity, negative = cell killing [1, 2] -2.87% | Potency (astro)

O=C(Nc1ccc(C(=O)O)c(O)c1)c1ccccc1
inactive: Potency (MKL-1) | Potency (MKL-2) | Potency (UISO) | Potency (WaGa) | Potency (C33A) | Potency (CASKI) | Potency (Es-2) | Potency (HeLa) | Potency (Hek293T) | Potency (JEG-3) | Potency (OV90) | Potency (PA-1) | Potency (SKOV3) | Potency (Tov-21-G) | Potency (Tov112D) | activity, negative = cell killing [1, 3] -14.9% | activity, negative = cell killing [1, 4] -3.46% | activity, negative = cell killing [1, 2] -18.9% | Potency (astro)

CC(C)(C)c1nnc(NS(=O)(=O)c2ccc(N)cc2)s1
inactive: Potency (MKL-1) | Potency (MKL-2) | Potency (UISO) | Potency (WaGa) | Potency (C33A) | Potency (CASKI) | Potency (Es-2) | Potency (HeLa) | Potency (Hek293T) | Potency (JEG-3) | Potency (OV90) | Potency (PA-1) | Potency (SKOV3) | Potency (Tov-21-G) | Potency (Tov112D)
